DRD3 antagonist = D3 dopamine receptor (human) antagonism. actives 2.5% (n = 360,000). max response, negative = inhibition, %. D3R cells, DiscoveRx beta-arrestin luminescence, antagonist mode; hits give low values. P35462. AID 652054; in the data active = max response below about -50%; inconclusive = no clear call, values can overlap the other calls; note: % is set by controls: 0 for no effect and ±100 for the full control effect
Target sequence (P35462 whole entry, looked up): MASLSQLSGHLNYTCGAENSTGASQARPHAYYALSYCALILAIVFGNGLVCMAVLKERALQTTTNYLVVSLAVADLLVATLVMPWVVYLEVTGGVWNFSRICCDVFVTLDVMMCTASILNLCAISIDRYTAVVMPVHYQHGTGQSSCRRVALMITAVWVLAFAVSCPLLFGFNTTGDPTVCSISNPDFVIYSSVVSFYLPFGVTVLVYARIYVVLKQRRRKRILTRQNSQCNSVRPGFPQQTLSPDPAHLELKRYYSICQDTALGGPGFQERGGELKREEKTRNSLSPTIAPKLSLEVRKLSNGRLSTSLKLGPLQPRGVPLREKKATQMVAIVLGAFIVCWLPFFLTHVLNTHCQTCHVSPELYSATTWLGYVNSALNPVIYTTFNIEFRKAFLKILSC
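Cells plated overnight at 1500 cells/well, then exposed to library compounds with dopamine controls for 90 minutes at 37 degrees C. DiscoveRx reagent added for 30–60 minutes at room temperature; luminescence read, quantitative HTS format.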
D1 agonist = agonists of human D1 dopamine receptor. P21728. HEK293 T-REx D1 cells, calcium flux, agonist mode. activation, % at 2 µM. actives 1% (n = 360,000); in the data active = activation above about 30%; note: 0% is about no effect
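Tetracycline-induced HEK293 TREx D1 cells, force-coupled to calcium signalling, were dye-loaded with a no-wash calcium kit. Compound was pin-added after a 10 s baseline. Fluorescence was read kinetically at 1 cycle/s for 180 s, with calcium rises flagged as agonism.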
D3 ag = activates the human D3 dopamine receptor. P35462. D3R DiscoveRx beta-arrestin cells, luminescence, 90 min. max activation, %. actives 0.58% (n = 410,000). AID 652048; in the data active = max activation above about 30%; note: 0% is about no effect
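Agonist mode: compounds and dopamine controls were applied to plated cells for 90 min at 37 degrees C after an overnight attachment at 1500 cells/well. Luminescent read-out followed 30 - 60 minutes at room temperature with DiscoveRx detection reagent.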
D1 antag = antagonists of human D1 dopamine receptor. activity change, negative = inhibition, % at 10 µM. HEK293 TREx D1 cells, calcium flux, dopamine EC80; hits give low values. AID 504652. actives 3.2% (n = 360,000); in the data active = activity change below about -30%; note: % is set by controls: 0 for no effect and ±100 for the full control effect
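Antagonism measured as reduced calcium response to an EC80 dopamine addition following 180 s compound pre-read; cells were inducible HEK293 Trex D1 plated overnight at 30 C, read kinetically at 1 cycle/sec.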
D1 potentiator = potentiators of human D1 dopamine receptor; AID 504651; HEK293 TREx D1 cells, calcium flux, dopamine EC20 potentiation; actives 0.036% (n = 360,000); potentiation, % at 10 µM; in the data active = potentiation above about 30%; note: 0% is about no effect
The depositor's hits bear a star; ? = inconclusive; · = no result given; ! = a repeat was not active. An excerpt weighted towards active compounds, which were near 6% of everything screened.

SMILES	DRD3 antagonist	D1 agonist	D3 ag	D1 antag	D1 potentiator
CCOC(=O)N1CCC(NC(=O)CCCC(=O)O)CC1	-13.9	2.5	-15.5	-33.0*	-3.5
Cc1ccc(OCc2cc(C(=O)NCC(C)c3ccccc3)no2)cc1C (stereo not given)	?	9.2	-12.3	-30.7*	-9.0
CC1CCN(CC(=O)Nc2ccc(Cl)cc2[N+](=O)[O-])CC1	-10.1	2.5	1.5	-0.9	4.7
O=C(CBr)N1CCc2ccccc2C(c2ccccc2)C1 (stereo not given)	5.8	0.2	-6.9	-7.0	1.6
CN1CCN(C(=S)NCCc2ccccc2)CC1	-87.1*	4.3	-15.8	0.6	-1.4
COc1ccccc1CCNC(=O)C(=O)NCC(c1cccs1)S(=O)(=O)c1ccccc1 (stereo not given)	·	1.5	-8.0	-11.5	-2.4
CCOc1ccc(CCNC(=O)CN2C(=O)CCSc3ccccc32)cc1	3.4	0.1	3.4	0.2	4.0
COC(=O)c1ccc(NS(=O)(=O)c2ccc(Cl)cc2)o1	-12.4	4.9	0.0	-6.5	-1.2
Cc1cc(C)c2c(C)nn(-c3ccccc3)c2n1	3.0	36.6*	1.4	1.4	4.4
CC(C)Oc1ccc(C(=O)Nc2ccc([N+](=O)[O-])cc2)cc1	5.6	36.3*	1.5	-15.3	-8.9
OC(COCc1cccs1)CN1CCN(c2cccc(Cl)c2)CC1 (stereo not given)	-56.1*	5.2	-6.3	-6.2	-4.9
CC(=O)c1cccc(NC(=O)Nc2cccs2)c1	-51.4*	16.5	-10.8	1.2	-5.3
COc1cc(CNc2ccc3[nH]c(=O)[nH]c3c2)ccc1OCc1ccc(F)cc1Cl	17.1	2.2	34.8*!	-5.0	4.9
O=C(NC(=S)N1CCCCC1)c1csc([N+](=O)[O-])c1	1.0	1.4	2.1	4.7	-4.0
O=C1CN(c2nc3nonc3nc2N2CCCCC2)CCN1	-1.5	0.2	2.2	-10.4	-3.5
CCCCN(CC)CCCNC(=O)CS(=O)(=O)Cc1nc(-c2ccc(C)cc2)oc1C	·	-0.5	-11.9	2.2	-2.5
Cc1ccc(NC(=O)COc2ccc(C(=O)c3ccccc3)cc2)c(O)c1	-1.7	11.4	-18.0	-30.4*	-10.1
COc1ccccc1N(C(=O)CCl)c1cn(C(C)=O)c2ccccc12	-29.4	0.9	-4.4	0.9	-2.0
COc1ccc(CCNc2oc(COc3ccccc3F)nc2C#N)cc1	60.0	2.8	4.9	-66.9*	-10.2
Cc1ccc(NC(=O)C(C)N2CCc3ccccc3C2)cc1 (stereo not given)	-76.1*	2.0	-23.4	2.6	4.3
CC(C)c1ccccc1NC(=S)NC1CCN(Cc2ccccc2)CC1	-79.5*	9.7	-39.6	7.7	-3.6
COCCOC(=O)c1c(NC(=O)CNc2ccc(C)c(F)c2)sc(C(N)=O)c1C	4.8	2.7	27.8	6.9	1.2
O=C(CC1Oc2ccccc2NC1=O)NC1CCCC1 (stereo not given)	9.4	0.1	-0.6	-40.1*	-4.2
O=C(N/N=C/c1cccc([N+](=O)[O-])c1)c1cc(-c2ccc3c4c(cccc24)CC3)n[nH]1	-1.6	1.2	-4.4	-9.6	-8.5
Cc1cccc(C)c1NC(=O)CN1CCN(CCCC(c2ccc(F)cc2)c2ccc(F)cc2)CC1	-78.8*	8.2	-78.9	-53.1*	-5.9
SMILES	DRD3 antagonist	D1 agonist	D3 ag	D1 antag	D1 potentiator
COc1ccccc1N1CCN(C(=O)CSc2nc3ccccc3nc2Cc2ccc(F)cc2)CC1	·	2.4	2.8	-2.5	-1.9
CS(=O)(=O)Nc1ccc(C2=NN(C(=O)c3cccc(F)c3)C(c3cccs3)C2)cc1 (stereo not given)	7.0	0.9	1.8	-2.5	-7.5
CCOc1ccccc1N1CCN(C(=O)c2cc[n+]([O-])cc2)CC1	-63.1*	1.7	-27.1	-10.7	0.4
O=S(=O)(/N=C(/c1ccccc1)N1CCOCC1)c1ccc(F)cc1F	11.0	·	-5.2	·	·
CCOC(=O)Nc1cc(N)ncn1	7.6	·	1.3	·	·
CCOc1ccc(S(=O)(=O)N2CCN(c3ccccc3)CC2)cc1C(N)=O	·	-0.7	-8.6	10.3	-0.2
Cc1ccc(N)cc1NC(=O)CN1CCOCC1	1.0	4.7	1.4	10.1	3.0
CCO/C=C/C(O)(CNC(=O)c1ccc(C(C)(C)C)cc1)C(F)(F)F (stereo not given)	?	22.4	-9.7	-4.6	-5.9
COC(=O)c1ccc(NC(=O)C2CCCN(S(C)(=O)=O)C2)cc1 (stereo not given)	-28.6	1.8	1.6	-32.8*	-2.5
COc1ccc(CN2CCC(C(=O)N(C)CCc3ccc(OC)c(OC)c3)CC2)c(OC)c1	-4.6	3.7	-0.3	-2.0	7.5
O=C(CN1C(=O)NC(Cc2c[nH]c3ccccc23)C1=O)Nc1cccc(S(=O)(=O)N2CCCCCC2)c1 (stereo not given)	12.8	2.6	0.5	-19.0	0.4
CCC(O)C1CCN(Cc2cn(Cc3ccccc3)nc2-c2cc3ccccc3o2)CC1 (stereo not given)	-22.4	63.8*	1.9	-15.4	-4.4
COc1ccc(OCC(O)CN2CCCCCC2)cc1 (stereo not given)	-53.7*	2.8	-15.4	0.7	-2.9
O=C(COc1cccc(C(F)(F)F)c1)Nc1cccnc1	-11.5	2.4	-1.2	-31.5*	0.5
COc1cc(CN2CCCC(C(=O)N3CCc4ccccc4C3)C2)cc(OC)c1OC (stereo not given)	-70.5*	6.5	-16.9	-14.1	-2.8
CCOc1cccc(/C(O)=C2/C(=O)C(=O)N(CCOC)C2c2ccco2)c1 (stereo not given)	-55.0*	0.3	-1.0	7.2	4.1
O=C(CSc1nnc(-c2cccs2)n1-c1ccccc1)NCC1CCCO1 (stereo not given)	-1.9	0.2	-5.1	-0.2	-2.8
CCOC(=O)c1ccc(NC(=S)N(CCCN2CCCC2)Cc2ccco2)cc1	14.5	9.1	-17.2	-13.9	-7.4
Cc1sc2nc(Cc3ccccc3)[nH]c(=O)c2c1-c1ccccc1	-1.4	2.2	-18.3	-2.0	6.9
CN1CCCN(C(c2ccccc2)c2ccc(Cl)cc2)CC1 (stereo not given)	-112.9*	40.5*	-85.0	-16.6	-4.5
Cc1ccc(C)c(Cn2nnc(C(=O)Nc3ccc4c(c3)OCCO4)c2N)c1	9.6	50.0*	9.2	-4.2	5.6
O=C1CN(C(=O)/C=C/c2ccco2)c2ccccc2N1	9.0	1.2	2.5	-1.3	4.5
C=CCNC(=S)N1CCC(Cc2ccccc2)CC1	3.6	-0.1	-4.9	3.9	-2.8
CCOc1ccc(CN2C(=O)c3ccccc3Sc3ccc(C(=O)NCCCN4CCOCC4)cc32)cc1	-13.1	30.2*!	-3.7	5.7	-0.4
S=C(Nc1cccc(Cl)c1)NC1CCCCC1	35.9	22.2	-1.1	-33.9*	-2.1
CC(C)(C)n1nnnc1C(c1cc2ccccc2o1)N1CCN(C(=O)OCc2ccccc2)CC1 (stereo not given)	-62.9*	·	-9.7	·	·
COc1cnc(SC)nc1Nc1ccc(C#N)cc1	-4.9	-0.3	-0.8	10.6	2.4
C=CCn1cc(CN2CCC(C(=O)Nc3cccc(-c4cccc(Cl)c4)c3)CC2)c(C)n1	-11.4	27.0	-4.8	-35.0*	-16.6
CCOc1ccccc1NC(=O)c1cc(=O)[nH]c2ccc(S(=O)(=O)N3CCOCC3)cc12	-11.3	·	-2.4	·	·
COc1cc(C(=O)N/N=C/c2ccc(OC(=O)c3cccc(C)c3)cc2)ccc1O	-4.0	2.1	2.5	4.5	10.6

Assay outcomes from PubChem BioAssay.
